The record followed here is PubChem BioAssay (EPA / NIEHS).

Read-out in assay [1]: TIMP metallopeptidase inhibitor 1 (TIMP1), TIMP1 (gene 7076)
In words: BSK_hDFCGF_TIMP1: BioMAP Diversity Plus: hDFCGF Assay for TIMP metallopeptidase inhibitor 1 (TIMP1) Biomarker Activity (AID 2283062). As to conditions: primary human foreskin fibroblasts; actives raise or lower the signal. The procedure, abridged:
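Bidirectional curve fitting against DMSO baseline yielded this endpoint, based on ELISA detection of TIMP-1 in primary human foreskin fibroblasts exposed to compound for 24 h.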

Read-out in assay [2]: Monokine induced gamma interferon (MIG), CXCL9 (gene 4283)
Briefly: BSK_hDFCGF_MIG: BioMAP Diversity Plus: hDFCGF Assay for Monokine induced gamma interferon (MIG) Biomarker Activity (AID 2283063). The conditions noted are these: primary human foreskin fibroblasts; actives raise or lower the signal. The procedure, abridged: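 Endpoint derived by bidirectional fitting relative to DMSO; MIG quantified via ELISA in primary human foreskin fibroblasts harvested 24 h after dosing.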

Read-out in assay [3]: Matrix Metallopeptidase 1 (MMP1), MMP1 (gene 4312)
In words: BSK_hDFCGF_MMP1: BioMAP Diversity Plus: hDFCGF Assay for Matrix Metallopeptidase 1 (MMP1) Biomarker Activity (AID 2283064). The conditions noted are these: primary human foreskin fibroblasts; actives raise or lower the signal. The procedure, abridged:
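Primary human foreskin fibroblasts in the hDFCGF system were dosed with test chemical, and MMP1 was measured by ELISA 24 h later. Values come from bidirectional curve fitting against the DMSO baseline.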

Read-out in assay [4]: Vascular cell adhesion molecule 1 (VCAM1), VCAM1 (gene 7412)
In words: BSK_hDFCGF_VCAM1: BioMAP Diversity Plus: hDFCGF Assay for Vascular cell adhesion molecule 1 (VCAM1) Biomarker Activity (AID 2283065).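 On AC50: VCAM-1 protein level quantified by ELISA after 24 h chemical exposure.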 As to conditions: primary human foreskin fibroblasts; actives raise or lower the signal. The procedure, abridged:
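Measured after 24 h chemical treatment of primary human skin fibroblasts, VCAM-1 was detected by ELISA and concentration-response analysed in both directions versus DMSO vehicle.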

Read-out in assay [5]: Plasminogen activator inhibitor-1 (PAI1), SERPINE1 (gene 5054)
Briefly: BSK_hDFCGF_PAI1: BioMAP Diversity Plus: hDFCGF Assay for Plasminogen activator inhibitor-1 (PAI1) Biomarker Activity (AID 2283066). As to conditions: primary human foreskin fibroblasts; actives raise or lower the signal. The procedure, abridged:
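Primary dermal fibroblasts (human foreskin), hDFCGF system; compound 24 h; PAI-1 by ELISA; bidirectional fit vs DMSO control.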

Read-out in assay [6]: Intercellular Adhesion Molecule 1 (ICAM1), ICAM1 (gene 3383)
Briefly: BSK_KF3CT_ICAM1: BioMAP Diversity Plus: KF3CT Assay for Intercellular Adhesion Molecule 1 (ICAM1) Biomarker Activity (AID 2283067). As to conditions: primary human keratinocytes with fibroblasts; actives raise or lower the signal. The procedure, abridged:
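Bidirectional curve fitting against a DMSO baseline was applied to ICAM-1 ELISA signal from primary human skin co-cultures harvested 24 h after treatment, with SRB staining of parallel wells for overt cytotoxicity.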

Read-out in assay [7]: Interferon-gamma inducible Protein 10 (IP10), CXCL10 (gene 3627)
In words: BSK_KF3CT_IP10: BioMAP Diversity Plus: KF3CT Assay for Interferon-gamma inducible Protein 10 (IP10) Biomarker Activity (AID 2283068). The conditions noted are these: primary human keratinocytes with fibroblasts; actives raise or lower the signal. The procedure, abridged: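 ELISA read-out of IP-10 after 24 h chemical dosing of human skin primary co-culture (keratinocytes, foreskin fibroblasts). Gain or loss of signal relative to DMSO, bidirectional curve fit.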

Assay [8] is described as follows: BSK_KF3CT_SRB: Viability Assessment in the BioMAP Diversity Plus: KF3CT Assay (AID 2283069).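 Further: total protein by sulforhodamine B staining as a cytotoxicity measure; read 24 h after compound addition.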 As to conditions: primary human keratinocytes with fibroblasts. The procedure, abridged: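 Human primary keratinocyte plus foreskin fibroblast co-culture exposed to chemicals for 24 h. Total protein measured by 0.1% sulforhodamine B staining after 10% TCA fixation, read at 560 nm; bidirectional fitting versus DMSO baseline.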

Read-out in assay [9]: Interleukin-1 alpha (IL1a), IL1A (gene 3552)
Briefly: BSK_KF3CT_IL1a: BioMAP Diversity Plus: KF3CT Assay for Interleukin-1 alpha (IL1a) Biomarker Activity (AID 2283070). As to conditions: primary human keratinocytes with fibroblasts; actives raise or lower the signal. The procedure, abridged: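 Human keratinocyte plus foreskin fibroblast primary co-culture, sampled 24 h after chemical dosing. IL-1a measured by ELISA; responses fitted bidirectionally against DMSO baseline (negative control), so gain or loss of signal both count.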

Read-out in assay [10]: TIMP metallopeptidase inhibitor 2 (TIMP2), TIMP2 (gene 7077)
In words: BSK_KF3CT_TIMP2: BioMAP Diversity Plus: KF3CT Assay for TIMP metallopeptidase inhibitor 2 (TIMP2) Biomarker Activity (AID 2283071). As to conditions: primary human keratinocytes with fibroblasts; actives raise or lower the signal. The procedure, abridged: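 Cells: human keratinocytes co-cultured with foreskin fibroblasts. Treat with chemical, 24 h. Measure TIMP-2 by ELISA; fit curves bidirectionally vs DMSO baseline.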

Read-out in assay [11]: Transforming growth factor beta 1 (TGFb1), TGFB1 (gene 7040)
In words: BSK_KF3CT_TGFb1: BioMAP Diversity Plus: KF3CT Assay for Transforming growth factor beta 1 (TGFb1) Biomarker Activity (AID 2283072). The conditions noted are these: primary human keratinocytes with fibroblasts; actives raise or lower the signal. The procedure, abridged:
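Primary human skin cells (keratinocytes, foreskin fibroblasts) were co-cultured, exposed to test chemical and sampled at 24 h. TGF-b1 levels were measured by ELISA and fitted bidirectionally relative to DMSO.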

Read-out in assay [12]: C-C motif chemokine 2 (Homo sapiens) (UniProt P13500)
Briefly: BSK_KF3CT_MCP1: BioMAP Diversity Plus: KF3CT Assay for Monocyte Chemoattractant Protein 1 (MCP1/CCL2) Biomarker Activity (AID 2283073). As to conditions: primary human keratinocytes with fibroblasts; actives raise or lower the signal. The procedure, abridged:
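Biomarker MCP-1 is measured by ELISA in primary human keratinocytes co-cultured with foreskin fibroblasts, 24 h after chemical treatment; DMSO serves as the negative control and activity baseline.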

Read-out in assay [13]: Matrix Metallopeptidase 9 (MMP9), MMP9 (gene 4318)
In words: BSK_KF3CT_MMP9: BioMAP Diversity Plus: KF3CT Assay for Matrix Metallopeptidase 9 (MMP9) Biomarker Activity (AID 2283074).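 On AC50: MMP9 protein level quantified by ELISA in the co-culture.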 The conditions noted are these: primary human keratinocytes with fibroblasts; actives raise or lower the signal. The procedure, abridged: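 Keratinocyte plus foreskin fibroblast human primary skin co-culture was dosed with chemical and MMP-9 was quantified by ELISA 24 h later. Bidirectional curve fitting used DMSO as negative control and activity baseline.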

Read-out in assay [14]: urokinase plasminogen activator (uPA), PLAU (gene 5328)
Briefly: BSK_KF3CT_uPA: BioMAP Diversity Plus: KF3CT Assay for urokinase plasminogen activator (uPA) Biomarker Activity (AID 2283075). The conditions noted are these: primary human keratinocytes with fibroblasts; actives raise or lower the signal. The procedure, abridged: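 Human keratinocyte plus foreskin fibroblast primary co-culture exposed to chemical for 24 h. uPA levels were quantified by ELISA, and activity was fitted bidirectionally against a DMSO negative-control baseline.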

Read-out in assay [15]: CD40, CD40 (gene 958)
In words: BSK_LPS_CD40: BioMAP Diversity Plus: LPS Assay for CD40 Biomarker Activity (AID 2283076). As to conditions: primary human HUVEC with PBMC; actives raise or lower the signal. The procedure, abridged:
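Using a multiplexed primary human co-culture (umbilical vein endothelium plus PBMC), CD40 was read by ELISA 24 h after dosing, with cytotoxicity tracked by sulforhodamine B staining of parallel cultures and activity fitted bidirectionally versus DMSO.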

Read-out in assay [16]: E-selectin (Homo sapiens) (UniProt P16581)
In words: BSK_LPS_Eselectin: BioMAP Diversity Plus: LPS Assay for Eselectin Biomarker Activity (AID 2283077). As to conditions: primary human HUVEC with PBMC; actives raise or lower the signal. The procedure, abridged:
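Dose chemical onto LPS-driven HUVEC/PBMC co-culture; after 24 h, run ELISA for E-selectin; fit up- and down-going responses relative to DMSO control.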

Read-out in assay [17]: Interleukin-8 (IL8), CXCL8 (gene 3576)
Briefly: BSK_LPS_IL8: BioMAP Diversity Plus: LPS Assay for Interleukin-8 (IL8) Biomarker Activity (AID 2283078). As to conditions: primary human HUVEC with PBMC; actives raise or lower the signal. The procedure, abridged:
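In this LPS system, chemical-treated human umbilical vein endothelium/PBMC co-cultures were harvested at 24 h for IL-8 ELISA.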

The nature of assay [18]: BSK_LPS_SRB: Viability Assessment in the BioMAP Diversity Plus: LPS Assay (AID 2283079).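 Further: total protein by sulforhodamine B absorbance as a cytotoxicity measure; measured one day after compound addition.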 The conditions noted are these: primary human HUVEC with PBMC. The procedure, abridged:
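Cytotoxicity endpoint in human endothelial–PBMC co-culture: 24 h exposure, then SRB (0.1%) staining, 560 nm read.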

Read-out in assay [19]: Interleukin-1 alpha (IL1a), IL1A (gene 3552)
Briefly: BSK_LPS_IL1a: BioMAP Diversity Plus: LPS Assay for Interleukin-1 alpha (IL1a) Biomarker Activity (AID 2283080). As to conditions: primary human HUVEC with PBMC; actives raise or lower the signal. The procedure, abridged: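 Primary human HUVEC and PBMC co-culture stimulated with LPS is dosed and harvested at 24 h. Both increases and decreases in ELISA-measured IL-1a are scored relative to DMSO.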

Read-out in assay [20]: Monocyte Chemoattractant Protein-1 (MCP1), CCL2 (gene 6347)
In words: BSK_LPS_MCP1: BioMAP Diversity Plus: LPS Assay for Monocyte Chemoattractant Protein-1 (MCP1) Biomarker Activity (AID 2283081). As to conditions: primary human HUVEC with PBMC; actives raise or lower the signal. The procedure, abridged:
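Values derive from bidirectional fitting against DMSO of ELISA-measured MCP-1 in a human primary endothelial and mononuclear cell co-culture, 24 h after chemical addition under LPS activation.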

Active and inactive are the calls of the source. How the source made its calls: active means hit-call score of the fitted dose curve at least 0.9, where 1 is the maximum; inactive means score below 0.9.

Sequence of E-selectin (Homo sapiens) (P16581 whole entry, looked up): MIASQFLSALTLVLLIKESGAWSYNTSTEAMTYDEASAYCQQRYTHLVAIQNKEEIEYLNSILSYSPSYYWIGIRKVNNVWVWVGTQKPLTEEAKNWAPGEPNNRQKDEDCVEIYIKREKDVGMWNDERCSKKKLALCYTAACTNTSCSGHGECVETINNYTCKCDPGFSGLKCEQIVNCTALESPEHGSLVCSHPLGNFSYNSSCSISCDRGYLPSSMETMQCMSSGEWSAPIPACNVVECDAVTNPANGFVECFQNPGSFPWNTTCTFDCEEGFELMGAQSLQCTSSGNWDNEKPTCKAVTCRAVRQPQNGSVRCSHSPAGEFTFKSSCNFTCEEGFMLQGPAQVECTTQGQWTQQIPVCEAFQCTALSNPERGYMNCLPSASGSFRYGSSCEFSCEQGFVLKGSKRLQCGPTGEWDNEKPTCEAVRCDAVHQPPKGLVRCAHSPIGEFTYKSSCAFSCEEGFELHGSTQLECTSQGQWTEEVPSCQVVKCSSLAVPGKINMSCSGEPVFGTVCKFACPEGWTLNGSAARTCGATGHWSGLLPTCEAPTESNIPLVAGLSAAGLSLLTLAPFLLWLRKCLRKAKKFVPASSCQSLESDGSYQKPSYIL

Broadly, the AC50 is the concentration giving half of the maximal activity seen. Turning to `Cc1cccc(N)c1N`, the outcome in assay [1], in assay [2], in [3], in [4], in [5] and in [7] was inactive. Besides, the result in assay [8], in assay [9], in assay [10], in assay [11], in assay [12] and in [13] was inactive. Besides, the outcome in [14], in assay [16], in assay [18], in [19] and in assay [20] was inactive. Moreover, the AC50 in assay [6] was 9010 nM (active); in assay [15], 7510 nM (active); in assay [17], 20000 nM (active).
`CCCSC(=O)N(CCC)CCC`: the result in [1], in [2], in assay [3], in [4], in [5] and in [6] was inactive. Besides, the result in [7], in assay [8], in assay [9], in assay [10], in [11] and in assay [12] was inactive. For the same compound, the result in assay [13], in assay [14], in assay [15], in [16], in assay [17] and in assay [18] was inactive. Besides, the result in [19] was inactive.
In the case of `CCC(C)c1ccc(O)cc1` (stereo not drawn), the outcome in assay [1], in assay [2], in assay [3], in [4], in assay [5] and in assay [6] was inactive. The result in assay [7], in [8], in [9], in assay [10], in assay [11] and in assay [12] was inactive. The outcome in assay [13], in [14], in [15], in assay [16], in assay [17] and in assay [18] was inactive. In addition, the outcome in assay [19] and in [20] was inactive.
In the case of `CCC[CH2][Sn]([Cl])([CH2]CCC)[CH2]CCC`, the AC50 was 148 nM (active) in assay [1]; 369 nM (active) in assay [2]; 271 nM (active) in [3]; 148 nM (active) in assay [4]; 296 nM (active) in [5]; 148 nM (active) in assay [6]. The AC50 in assay [7] was 342 nM (active); in assay [8], 422 nM (active); in [9], 294 nM (active); in assay [10], 246 nM (active); in assay [11] it was 692 nM (active); in assay [13], 292 nM (active). The AC50 was 148 nM (active) in assay [14]; 148 nM (active) in [15]; 148 nM (active) in [16]; 148 nM (active) in [17]; 269 nM (active) in assay [18]; 344 nM (active) in assay [19].
`COC(=O)Nc1nc2ccccc2[nH]1`: the outcome in assay [1], in [2], in [3], in [4], in [6] and in [7] was inactive. For the same compound, the outcome in assay [8], in assay [9], in [10], in assay [11], in [12] and in assay [13] was inactive. In addition, the outcome in [14], in [15], in [16], in assay [17] and in [19] was inactive. Moreover, in [18], the AC50 is 10500 nM (active).
On to `O=C1CCCO1`, for which the result in assay [1], in assay [2], in assay [3], in assay [4], in assay [6] and in [7] was inactive. Also, the result in assay [8], in assay [9], in [10], in [11], in assay [12] and in assay [13] was inactive. Further, the outcome in assay [14], in assay [15], in assay [16], in assay [17], in assay [18] and in assay [19] was inactive.
